The source of these data is PubChem BioAssay (NCATS).

The target of assay [1] is Glutathione peroxidase 1 (Homo sapiens) (UniProt P07203). Put plainly: Primary qHTS Assay for Inhibitors of Recombinant Selenoprotein Glutathione Peroxidase 1 (GPX1) (AID 1845191). For activity, negative = inhibition: % is set by controls: 0 for no effect and ±100 for the full control effect. Note: nearly all actives have a fitted effect of over 65% in size. An outline of the steps: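 GPX1 10 nM, GR 100 nM, GSH 1 mM, NADPH 0.5 mM, CHP 0.5 mM (final). 30-min cpd preincubation, RT. Ex340/Em450 read t=0, t=15 min.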
Background: Quantitative high-throughput screening tests each substance at several concentrations.

Assay [2] concerns the target Phospholipid hydroperoxide glutathione peroxidase GPX4 (Homo sapiens) (UniProt P36969). The experiment in a line: Primary qHTS Assay for Inhibitors of Recombinant Selenoprotein Glutathione Peroxidase 4 (GPX4) (AID 1845192). For activity change, negative = inhibition: series mostly up to about 50 µM; % is set by controls: 0 for no effect and ±100 for the full control effect. Note: nearly all actives have a fitted effect of over 65% in size. The procedure, abridged: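 qHTS, GR-coupled: GPX4 200 nM + cpd 30 min RT → GSH 1 mM, NADPH 0.5 mM, GR 100 nM → CHP 0.5 mM start; fluor 340/450 at t0 and t15 min; no-enzyme wells as control.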

Assay [3] deals with Luciferin 4-monooxygenase (Photinus pyralis) (UniProt P08659). Put plainly: Primary firefly luciferase (FLuc) qHTS assay for identification of artifact compounds. (AID 1845220).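 For activity change, negative = inhibition: series mostly up to about 54 µM; plate controls were DMSO vehicle for no effect and no enzyme for full effect.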 Note: nearly all actives have a fitted effect of over 60% in size. The procedure, abridged:
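In this counter-screen for luciferase artifacts, test compounds met substrate (10 uM each luciferin and ATP) before 10 nM enzyme started the reaction. Light output was measured 5 min later.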

Assay [4] is described as follows: Primary fluorescence-based thiol-reactive (MSTI) qHTS assay for identification of artifact compounds. (AID 1845221).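 For activity change, negative = thiol reactive: series mostly up to about 54 µM; thiol-reactive compounds lower the probe fluorescence signal.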 Note: nearly all actives have a fitted effect of over 65% in size. Note: potency is the fitted concentration of half-maximal effect. The procedure, abridged: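 qHTS titration of compound; 4 uM MSTI, PBS pH 7.4, 2% DMSO; 1 h RT, dark; fluorescence 525/598 nm; normalized to Acetyl-MSTI and MSTI; 4-parameter Hill fit.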
Assay [5] deals with Nanoluciferase (engineered Oplophorus gracilirostris luciferase). The experiment in a line: Primary Nanoluciferase (NLuc) qHTS assay for identification of artifact compounds. (AID 1845222).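 Note: NLuc secreted into diluted conditioned medium of S16 cells; series mostly up to about 54 µM.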 The procedure, abridged: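 Using secreted nanoluciferase in S16 culture medium (0.22 um filtered, 1:55 dilution), compounds were preincubated 15 min at RT. Signal was generated with Nano-Glo reagent (1:100) over 5 min.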

The nature of assay [6]: Primary redox qHTS assay for identification of artifact compounds. (AID 1845223).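 Note: 0% = DMSO and 100% = reference compound.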 An outline of the steps:
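Redox-cycling detection via DTT (250 uM final) oxidation coupled to Amplex Red (25 uM)/HRP (250 mU/mL) in HBSS. 15 min preincubation plus 30 min after DTT, room temperature. Ex/Em 525/598 nm; 4-parameter Hill fit against DMSO and 10 uM DA3003.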

A number with no mark means an inactive call. Results filed as inconclusive are left out. Active and inactive are the calls of the source. Calls come from the whole dose curve; as a rule, active = well fitted curve in the direction sought with a large enough effect; inconclusive = small, poorly fitted or top-dose-only effect, or another doubt; inactive = no such curve, though single readings can be large; an effect the other way counts as inactive or inconclusive. *1 amine or outer side, *2 acyl side, *3 side chain or, on linkers, in order; H or OH if unused. Where a SMILES comes first, the peptide text is derived from it. [ ]: non-standard residue; d: D form. X4 = CC(C)=CCc1cc(C(O)C(N[*:1])C(=O)[*:2])ccc1O

Sequence of Phospholipid hydroperoxide glutathione peroxidase GPX4 (Homo sapiens) (P36969 whole entry, looked up): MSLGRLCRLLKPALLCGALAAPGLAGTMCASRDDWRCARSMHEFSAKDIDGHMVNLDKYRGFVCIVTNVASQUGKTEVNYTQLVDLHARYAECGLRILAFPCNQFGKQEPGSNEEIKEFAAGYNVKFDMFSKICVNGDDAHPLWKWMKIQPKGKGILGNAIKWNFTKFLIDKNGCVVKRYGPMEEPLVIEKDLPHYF
Sequence of Glutathione peroxidase 1 (Homo sapiens) (P07203 whole entry, looked up): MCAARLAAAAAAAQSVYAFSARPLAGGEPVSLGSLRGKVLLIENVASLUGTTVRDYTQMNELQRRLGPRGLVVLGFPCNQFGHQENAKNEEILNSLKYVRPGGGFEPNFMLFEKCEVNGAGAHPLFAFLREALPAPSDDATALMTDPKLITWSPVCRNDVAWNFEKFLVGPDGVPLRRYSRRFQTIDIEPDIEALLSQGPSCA

As to `CC1OC(O[C@H]2CC[C@@]3(C)C(CC[C@]4(C)C3CC=C3C5CC(C)(C)CC[C@]5(C(=O)OC5OC(CO)C(OC6OC(COC7OCC(O)C(O)C7O)C(O)C(O)C6O)C(O)C5O)CC[C@]34C)C2(C)C)C(O)C(O)C1OC1OCC(OC2OCC(O)C(O)C2O)C(O)C1O` (some centres not stated), the activity, negative = inhibition in assay [1] was -21.4% [at 9.52 µM]; in assay [5] it was 0% [at 11.6 µM]. Besides, the activity change, negative = inhibition in assay [2] was -7.3% [at 9.73 µM]; in assay [3], -3.25% [at 11.6 µM]. Also, in assay [4], the activity change, negative = thiol reactive is 94.7% [at 11.5 µM]. Also, in assay [6], the redox activity (% of DA3003) is 16.2% [at 11.5 µM].

Regarding `CNC(=O)c1ccccc1Nc1nc(Nc2ccc(N3CCNCC3)cc2)ncc1Cl`, the Potency result in assay [1], in assay [2], in assay [3], in assay [5] and in assay [6] was “inactive” in each case. For the same molecule, the Potency in assay [4] is 3.36 µM (active).

Turning to `COC(=O)C1(C)c2[nH]c3ccccc3c2CCN1C(=O)CCl` (configuration not stated), the Potency entry in assay [1], in assay [2], in assay [3], in assay [4], in assay [5] and in assay [6] was “inactive” in each case.

As for `CC(C)=CCc1cc(C(O)C2NC(=O)CNC(=O)C(Cc3c[nH]c4ccccc34)NC(=O)C3CCCN3C(=O)CNC(=O)C(C(C)C)NC(=O)CNC2=O)ccc1O` (configuration not stated) (cyclo(G[X4]GVGPW); configuration not given here), the Potency result in assay [1] and in assay [2] was “inactive” in each case. Besides, the activity change, negative = inhibition in assay [3] is -7.99% [at 11.6 µM]. For the same molecule, in assay [4], the activity change, negative = thiol reactive was 158% [at 11.5 µM]. Besides, in assay [5], the activity, negative = inhibition is -5.03% [at 11.6 µM]. Also, the redox activity (% of DA3003) in assay [6] was 10.2% [at 11.5 µM].

Consider `COc1ccc(CC2NCCc3c2[nH]c2ccc(C)cc32)cc1OC` (configuration not stated), for which the Potency result in assay [1], in assay [2], in assay [3], in assay [4], in assay [5] and in assay [6] was “inactive” in each case.

In the case of `CC(C)c1cc(C(=O)N2CC[C@@H](NC(=O)C3CC3)C2)n[nH]1`, the Potency result in assay [1], in assay [2], in assay [3], in assay [4], in assay [5] and in assay [6] was “inactive” each time.

`C[C@H]1Oc2cc(cnc2N)-c2c(nn(C)c2C#N)CN(C)C(=O)c2ccc(F)cc21`: the Potency entry in assay [1], in assay [2], in assay [3], in assay [4], in assay [5] and in assay [6] was “inactive” in each case.

For the molecule `CS(=O)(=O)N1CCC(NC(=O)c2[nH]ncc2NC(=O)c2c(Cl)cccc2Cl)CC1`, the Potency result in assay [1], in assay [2], in assay [3], in assay [4], in assay [5] and in assay [6] was “inactive” in each case.

For `CC1(C)CC[C@]2(C(=O)O)CC[C@]3(C)C(=CCC4[C@@]5(C)CC[C@H](O[C@@H]6O[C@H](C(=O)O)[C@@H](O[C@@H]7OC[C@@H](O)[C@H](O)[C@H]7O)[C@H](O)[C@H]6O)C(C)(C)C5CC[C@]43C)C2C1O` (some centres not stated), the Potency result in assay [1], in assay [2], in assay [3], in assay [4], in assay [5] and in assay [6] was “inactive” throughout.

Consider `O=C(O[C@H]1[C@@H]2C[C@@H]3OC[C@](O)([C@@H]1Cl)[C@H]2C(O[C@@H]1O[C@H](CO)[C@@H](O)[C@H](O)[C@H]1O)O3)c1ccc(O)c(O)c1` (some centres not stated), for which the Potency result in assay [1], in assay [2], in assay [3], in assay [5] and in assay [6] was “inactive” throughout. In addition, the Potency in assay [4] is 1.46 µM (active).

`C=C1CC[C@H]2[C@@](C)(CCC(O)[C@@]2(C)CO)[C@@H]1CCC1=CCOC1=O` (some centres not stated): the Potency result in assay [1], in assay [2], in assay [3], in assay [4], in assay [5] and in assay [6] was “inactive” in each case.

Take `O=C(NCc1cccc(O)c1)c1cc2cc(F)ccc2[nH]1`: the Potency result in assay [1], in assay [2], in assay [3], in assay [4], in assay [5] and in assay [6] was “inactive” each time.

Regarding `CC1CC[C@]2(C(=O)O)CC[C@]3(C(=O)O)C(=CCC4[C@@]5(C)CC[C@H](O[C@@H]6O[C@H](CO)[C@@H](O)[C@H](O)[C@H]6O)C(C)(C)C5CC[C@]43C)C2C1C` (some centres not stated), the Potency result in assay [1], in assay [2], in assay [3], in assay [4], in assay [5] and in assay [6] was “inactive” throughout.

As to `CC(C)=C/C=C\[C@H](C)[C@H]1CC[C@]2(C)C[C@@H]3C(C)=CC(=O)C3/C(CO)=C\C[C@@H]12` (some centres not stated), the Potency entry in assay [1], in assay [2], in assay [3], in assay [4], in assay [5] and in assay [6] was “inactive” in each case.

As for `CC(C)C(C#N)O[C@@H]1O[C@H](CO[C@@H]2O[C@@H](C)[C@H](O)[C@@H](O)[C@H]2O)[C@@H](O)[C@H](O)[C@H]1O` (some centres not stated), the Potency entry in assay [1], in assay [2], in assay [3], in assay [4], in assay [5] and in assay [6] was “inactive” in each case.

`O=C(OC[C@H]1O[C@H](O[C@]2(CO)O[C@H](CO)[C@@H](O)[C@@H]2O)[C@H](O)[C@@H](O)[C@@H]1O)c1ccccc1`: the Potency result in assay [1], in assay [2], in assay [3], in assay [4], in assay [5] and in assay [6] was “inactive” each time.

`CNS(=O)(=O)c1ccccc1Nc1nc(Nc2ccc(N3CCN(C)CC3)cc2OC)ncc1Cl`: the Potency entry in assay [1], in assay [2], in assay [3], in assay [5] and in assay [6] was “inactive” in each case. In addition, the Potency in assay [4] was 2.38 µM (active).
